Measurements reported in PubChem BioAssay AID1159580 (chemical genetic matrix, 2015).
Values joined by “and” are separate entries in the source; they are usually repeats but may differ in a detail not shown here. Equal entries are not always repeated. Among all 5,500 compounds or so, about 2,000 (36%) were called active. Inconclusive results (about 18%) are left out. No stated cut-off is given here; in the data, active means normalized growth mostly below about 0.91 (no sharp cut-off); inconclusive means no clear call, values can overlap the other calls; inactive means mostly above about 0.92. Some of the results follow.

Test: chemical genetic growth profiling, strain panel (AID 1159580);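 further: tested at 20 µM; growth read once vehicle control cultures reached saturation at 30 °C; 1 = growth at the plate median or of vehicle wells; lower values mean less growth of the strain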
Details: growth OD

Measured: normalized growth

CC1=C(/C=C/C(C)=C/C=C/C(C)=C\C(=O)O)C(C)(C)CCC1
inactive: S. cerevisiae deletion strains, locus YJR075W, strain HOC1, active compounds read low 0.962 and 1.01 | S. cerevisiae deletion strains, locus YKL009W, strain mrt4, active compounds read low 0.94 | S. cerevisiae deletion strains, locus YKL068W, active compounds read low 1 | S. cerevisiae deletion strains, locus YKL085W, strain MDH1 (second series), active compounds read low 0.941 | S. cerevisiae deletion strains, locus YKL085W, strain MDH1, active compounds read low 0.941 | S. cerevisiae deletion strains, locus YKL160W, strain elf1, active compounds read low 0.977 | S. cerevisiae deletion strains, locus YKL190W, strain CNB1, active compounds read low 0.989 | S. cerevisiae deletion strains, locus YKR001C, strain vps1, active compounds read low 0.942 | S. cerevisiae deletion strains, locus YKR026C, strain gcn3, active compounds read low 0.982 | S. cerevisiae deletion strains, locus YKR091W, strain srl3, active compounds read low 0.988 | S. cerevisiae deletion strains, locus YLL001W, strain dnm1, active compounds read low 0.93 | S. cerevisiae deletion strains, locus YLL026W, active compounds read low 0.966 | S. cerevisiae deletion strains, locus YLL041C, strain sdh2, active compounds read low 0.99 | S. cerevisiae deletion strains, locus YLR027C, strain aat2, active compounds read low 0.958 | S. cerevisiae deletion strains, locus YLR039C, strain RIC1, active compounds read low 0.866 | S. cerevisiae deletion strains, locus YLR058C, strain SHM2, active compounds read low 1 | S. cerevisiae deletion strains, locus YLR102C, strain apc9, active compounds read low 1 | S. cerevisiae deletion strains, locus YLR113W, strain HOG1, active compounds read low 1.08 | S. cerevisiae deletion strains, locus YLR221C, strain rsa3, active compounds read low 1.02 | S. cerevisiae deletion strains, locus YLR258W, strain gsy2, active compounds read low 0.992 | S. cerevisiae deletion strains, locus YLR262C, strain YPT6 (second series), active compounds read low 0.925 | S. cerevisiae deletion strains, locus YLR262C, strain YPT6, active compounds read low 0.875 | S. cerevisiae deletion strains, locus YLR268W, strain sec22, active compounds read low 0.966 | S. cerevisiae deletion strains, locus YLR320W, strain mms22, active compounds read low 0.993 | S. cerevisiae deletion strains, locus YLR330W, strain CHS5, active compounds read low 1.01 | S. cerevisiae deletion strains, locus YLR342W, strain FKS1 (second series), active compounds read low 0.952 | S. cerevisiae deletion strains, locus YLR342W, strain FKS1, active compounds read low 0.953 | S. cerevisiae deletion strains, locus YLR357W, strain rsc2, active compounds read low 0.982 | S. cerevisiae deletion strains, locus YLR370C, strain arc18, active compounds read low 0.996 | S. cerevisiae deletion strains, locus YLR371W, strain rom2, active compounds read low 1.01 | S. cerevisiae deletion strains, locus YLR384C, strain iki3, active compounds read low 0.973 | S. cerevisiae deletion strains, locus YLR418C, strain cdc73, active compounds read low 0.846 | S. cerevisiae deletion strains, locus YML016C, strain PPZ1, active compounds read low 1 | S. cerevisiae deletion strains, locus YML032C, strain rad52, active compounds read low 0.978 | S. cerevisiae deletion strains, locus YML120C, strain ndi1, active compounds read low 0.977 | S. cerevisiae deletion strains, locus YML124C, strain tub3, active compounds read low 0.998 | S. cerevisiae deletion strains, locus YMR058W, strain fet3, active compounds read low 0.978 | S. cerevisiae deletion strains, locus YMR078C, strain ctf18, active compounds read low 0.998 | S. cerevisiae deletion strains, locus YMR125W, strain sto1, active compounds read low 1.01 | S. cerevisiae deletion strains, locus YMR129W, active compounds read low 0.987 | S. cerevisiae deletion strains, locus YMR205C, strain PFK2, active compounds read low 0.971 | S. cerevisiae deletion strains, locus YMR223W, strain ubp8, active compounds read low 0.976 | S. cerevisiae deletion strains, locus YMR231W, strain pep5, active compounds read low 0.98 | S. cerevisiae deletion strains, locus YMR263W, strain SAP30, active compounds read low 0.956 | S. cerevisiae deletion strains, locus YMR307W, strain GAS1, active compounds read low 0.909 and 1.05 | S. cerevisiae deletion strains, locus YNL067W, strain RPL9B, active compounds read low 0.951 | S. cerevisiae deletion strains, locus YNL071W, strain lat1, active compounds read low 0.994 | S. cerevisiae deletion strains, locus YNL128W, strain TEP1, active compounds read low 0.985 | S. cerevisiae deletion strains, locus YNL153C, strain GIM3, active compounds read low 0.933 | S. cerevisiae deletion strains, locus YNL175C, strain NOP13, active compounds read low 1.02 | S. cerevisiae deletion strains, locus YNL183C, strain NPR1, active compounds read low 0.952 | S. cerevisiae deletion strains, locus YNL197C, strain WHI3, active compounds read low 1.03 | S. cerevisiae deletion strains, locus YNL209W, strain ssb2, active compounds read low 0.988 | S. cerevisiae deletion strains, locus YNL224C, strain SQS1, active compounds read low 1.01 | S. cerevisiae deletion strains, locus YNL233W, strain BNI4, active compounds read low 0.947 | S. cerevisiae deletion strains, locus YNL248C, strain rpa49, active compounds read low 1.02 | S. cerevisiae deletion strains, locus YNL250W, strain rad50, active compounds read low 0.992 | S. cerevisiae deletion strains, locus YNL271C, strain bni1, active compounds read low 0.994 | S. cerevisiae deletion strains, locus YNL298W, strain CLA4, active compounds read low 0.979 | S. cerevisiae deletion strains, locus YNL307C, strain MCK1, active compounds read low 0.931 | S. cerevisiae deletion strains, locus YNL322C, strain KRE1 (second series), active compounds read low 0.986 | S. cerevisiae deletion strains, locus YNL322C, strain KRE1, active compounds read low 0.997 and 1.03 | S. cerevisiae deletion strains, locus YNR049C, strain mso1, active compounds read low 0.988 | S. cerevisiae deletion strains, locus YNR052C, strain pop2, active compounds read low 1.01 | S. cerevisiae deletion strains, locus YOL006C, strain TOP1, active compounds read low 0.909 | S. cerevisiae deletion strains, locus YOL012C, strain htz1 0.855 | S. cerevisiae deletion strains, locus YOL147C, strain pex11, active compounds read low 0.995 | S. cerevisiae deletion strains, locus YOR001W, strain rrp6, active compounds read low 0.965 | S. cerevisiae deletion strains, locus YOR061W, strain CKA2, active compounds read low 1.01 | S. cerevisiae deletion strains, locus YOR069W, strain VPS5, active compounds read low 1.01 | S. cerevisiae deletion strains, locus YOR070C, strain gyp1, active compounds read low 0.996 | S. cerevisiae deletion strains, locus YOR080W, strain dia2, active compounds read low 0.986 | S. cerevisiae deletion strains, locus YOR083W, strain WHI5 (second series), active compounds read low 1.03 | S. cerevisiae deletion strains, locus YOR083W, strain WHI5, active compounds read low 0.954 | S. cerevisiae deletion strains, locus YOR106W, strain vam3, active compounds read low 0.927 | S. cerevisiae deletion strains, locus YOR136W, strain idh2, active compounds read low 0.991 | S. cerevisiae deletion strains, locus YOR144C, strain elg1, active compounds read low 1.01 | S. cerevisiae deletion strains, locus YOR184W, strain ser1, active compounds read low 0.95 | S. cerevisiae deletion strains, locus YOR231W, strain MKK1, active compounds read low 1.05 | S. cerevisiae deletion strains, locus YOR265W, strain rbl2, active compounds read low 0.987 | S. cerevisiae deletion strains, locus YOR270C, strain vph1, active compounds read low 0.835 | S. cerevisiae deletion strains, locus YOR290C, strain snf2, active compounds read low 1.01 | S. cerevisiae deletion strains, locus YOR316C, strain cot1, active compounds read low 1.01 | S. cerevisiae deletion strains, locus YPL051W, strain arl3, active compounds read low 0.983 | S. cerevisiae deletion strains, locus YPL055C, strain LGE1, active compounds read low 0.918 | S. cerevisiae deletion strains, locus YPL078C, strain atp4, active compounds read low 0.947 | S. cerevisiae deletion strains, locus YPL106C, strain sse1, active compounds read low 1.02 | S. cerevisiae deletion strains, locus YPL240C, strain hsp82, active compounds read low 0.977 | S. cerevisiae deletion strains, locus YPL241C, strain CIN2, active compounds read low 1.01 | S. cerevisiae deletion strains, locus YPL256C, strain CLN2, active compounds read low 1.04 | S. cerevisiae deletion strains, locus YPR119W, strain clb2, active compounds read low 1 | S. cerevisiae deletion strains, locus YPR141C, strain kar3, active compounds read low 0.989 | S. cerevisiae deletion strains, locus YPR163C, strain tif3, active compounds read low 1 | S. cerevisiae deletion strains, locus YPR167C, strain met16, active compounds read low 1 | S. cerevisiae deletion strains, strain wtn01, active compounds read low 0.956 | S. cerevisiae strains, strain wild type, active compounds read low 0.975
